Screening data from PubChem.
A selection: hits, their analogues and other compounds. The true share with any hit is near 19%.
TDP1 cell noCPT = qHTS for Inhibitors of human tyrosyl-DNA phosphodiesterase 1 (TDP1): qHTS in cells in absence of CPT; 15% of 420,000 active; AID 686978, 2013; Potency, µM (titrated, usually from 46.2 µM), without a hit: top-dose activity change, negative = growth inhibition, usual class: inhibitors; DT40 Tdp1-/- hTDP1 cells, no CPT, ATP luminescence, 48 h; also: potency is read from the fitted curve at half-maximal effect; nearly all actives have a fitted effect of over 55% in size
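Chicken DT40 Tdp1-/- cells stably complemented with human TDP1 were seeded at 400 cells/well with DMSO in place of 20 nM camptothecin. After compound pinning, cells grew at least 48 hr at 37 °C; viability read by CellTiter-Glo luminescence.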
IL-1B inflam inh = blocks inflammasome-driven IL-1 beta release | THP-1 LPS/ATP IL-1B secretion, AlphaLISA, 16 h; active compounds read low | activity change, % at 57.5 µM | 4.7% of 360,000 active; in the data active = activity change below about -50%; inconclusive = mostly about -30% to -49%
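THP-1 cells pretreated 1 hr with compounds (up to 57.5 uM final), then stimulated with LPS (250 ng/mL final) plus ATP (1.25 mM final); secreted IL-1B measured by AlphaLISA after 16 hr, decreased signal indicating inhibition.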
DT40 TDP1 CPT = growth inhibition of DT40 Tdp1-/-;hTDP1 cells with camptothecin (screen for TDP1 inhibitors). Potency, µM (highest dose often 46.2 µM), for inactives: top-dose activity change, negative = growth inhibition, usual class: inhibitors. AID 686979. chicken DT40 Tdp1-/-;hTDP1 cells + 20 nM CPT, ATP luminescence, 48 h. 12% of 420,000 active; also: potency is read from the fitted curve at half-maximal effect; nearly all actives have a fitted effect of over 55% in size
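Cell growth measured by CellTiter-Glo luminescence after a minimum 48 h, 37 C compound exposure with 20 nM CPT in Tdp1-knockout DT40 cells stably expressing hTDP1, seeded 400/well; qHTS titration format.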
ELG1 repair inh = inhibitors of ELG1-dependent DNA repair in HEK293T cells | HEK293T ELG1-luciferase reporter, luminescence, 16 h; DNA damage induced by 5-fluorouridine | Potency, µM (titrated, usually from 46.1 µM), for inactives: top-dose activity change, negative = inhibition, usual class: inhibitors | 2.3% of 330,000 active; also: potency is read from the fitted curve at half-maximal effect; nearly all actives have a fitted effect of over 55% in size
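Cells (2,000 per well) received 5-fluorouridine plus test compound or DMSO and were incubated 16 hr at 37 °C, 5% CO2. Luciferase activity was read by luminescence 30 min after ONE-Glo addition; signal suppression marked inhibition of damage-induced ELG1 function.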
HT1080-NT tox = kills 2HG-producing HT-1080-NT fibrosarcoma cells. HT-1080-NT fibrosarcoma viability, CellTiter-Glo ATP luminescence, 48 h. Potency, µM (doses to about 46.1 µM), without a hit: at the highest dose activity, negative = less viability, most hits filed as cytotoxic. 1.6% of 360,000 active. AID 686970;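 also: NT is the 2HG producing partner of a matched IDH1 knockdown line; potency is read from the fitted curve at half-maximal effect; 0% = DMSO-treated cells and -100% = media-only wells without cells; nearly all actives have a fitted effect of over 55% in size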
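Viability of the 2HG-overproducing fibrosarcoma line after 48 hours of compound exposure at 37 degrees C was determined by luminescence with CellTiter-Glo, and concentration-effect curves were then fitted and categorized.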
HT1080 IDH1KD tx = toxicity to HT-1080 IDH1 knockdown cells (counter line); 2% of 360,000 active; Potency, µM (doses to about 46.1 µM), for inactives: at the top dose activity, negative = toxicity, usual class: cytotoxic; AID 686971; HT-1080 IDH1 knockdown viability, ATP luminescence, 48 h;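 also: potency is read from the fitted curve at half-maximal effect; 0% = DMSO wells and -100% = cell-free medium wells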
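In this qHTS, HT-1080 cells depleted of IDH1 are exposed for 48 h at 37 °C to compound titrations. Toxicity is scored from CellTiter-Glo luminescence, with DMSO as full viability and medium alone as none.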
Starred values were filed as active, the others as inactive; [ ] = dose if it differs, or a comment. Unless noted, calls follow the shape of the dose curve; as a rule, active = well fitted curve in the direction sought with a large enough effect; inconclusive = small, poorly fitted or top-dose-only effect, or another doubt; inactive = no such curve, though single readings can be large; an effect the other way counts as inactive or inconclusive. Unless noted, % is scaled to controls: 0 for no effect and ±100 for the full control effect.

For COCC(=O)N/N=C/c1c(C)[nH]n(-c2ccccc2)c1=O the results were TDP1 cell noCPT 16.4µM*, IL-1B inflam inh -9.0, DT40 TDP1 CPT 18.4µM*, ELG1 repair inh inconclusive, HT1080-NT tox -3.7% and HT1080 IDH1KD tx -18.5%.
For CCCCN1CC(=O)N2[C@H]3c4ccc(OC)cc4OC[C@@H]3[C@H](C(=O)OCC)[C@]2(C)C1=O the results were TDP1 cell noCPT -21.3%, IL-1B inflam inh 0.4, DT40 TDP1 CPT -12.7%, ELG1 repair inh 7.3%, HT1080-NT tox 8.2% and HT1080 IDH1KD tx 5.3%.
`O=C(CSCc1cccc(Cl)c1)N/N=C/c1ccc(OCC(=O)N2CCCCC2)cc1` gave TDP1 cell noCPT 15.8µM*, IL-1B inflam inh -73.7*, DT40 TDP1 CPT 16.4µM*, ELG1 repair inh -20.8%, HT1080-NT tox -27.3% and HT1080 IDH1KD tx -25.0%.
Screening Cc1nc2ccn(Cc3cccnc3)c(=O)c2cc1C(=O)Nc1ccc(F)cc1F returned TDP1 cell noCPT -1.6% and DT40 TDP1 CPT -15.6%.
For FC(F)(F)c1cc(CCN2C(=S)NC[C@@H]2CC2CCCCC2)cc(C(F)(F)F)c1 the results were TDP1 cell noCPT inconclusive, IL-1B inflam inh inconclusive, DT40 TDP1 CPT inconclusive, ELG1 repair inh -14.1%, HT1080-NT tox -0.5% and HT1080 IDH1KD tx 6.8%.
For Nc1ncnc2c1ncn2[C@@H]1O[C@H](CNCc2ccc(OCC(=O)Nc3ccccn3)cc2)[C@@H](O)[C@H]1O the results were TDP1 cell noCPT -22.3%, IL-1B inflam inh 9.0, DT40 TDP1 CPT inconclusive, ELG1 repair inh inconclusive, HT1080-NT tox 2.6% and HT1080 IDH1KD tx 4.3%.
`C=CCN(Cc1nc(-c2ccccc2)no1)C(=O)c1ccc2c(c1)OCO2` gave TDP1 cell noCPT -29.8%, IL-1B inflam inh -8.4, DT40 TDP1 CPT -2.7%, ELG1 repair inh -2.2%, HT1080-NT tox -6.7% and HT1080 IDH1KD tx -11.6%.
`COc1ccccc1CNS(=O)(=O)c1ccc(N2CCCC2)cc1Br` gave TDP1 cell noCPT inconclusive, IL-1B inflam inh -4.7, DT40 TDP1 CPT 16.4µM*, ELG1 repair inh inconclusive, HT1080-NT tox -10.5% and HT1080 IDH1KD tx -12.9%.
Screening COc1cccc(NC(=O)C2(C)CCN2C(=O)CC2CC2)c1 (stereo unspecified) returned TDP1 cell noCPT 0.5%, IL-1B inflam inh 53.2, DT40 TDP1 CPT -10.8%, HT1080-NT tox 21.0% and HT1080 IDH1KD tx 7.6%.
`C=C1CCN([C@@H](C)C(=O)NCc2ccc(OC)cc2)S(=O)(=O)c2ccccc21` gave TDP1 cell noCPT -0.4%, IL-1B inflam inh 27.9, DT40 TDP1 CPT -22.3%, ELG1 repair inh -7.2%, HT1080-NT tox 12.7% and HT1080 IDH1KD tx 6.5%.
`CCc1ccccc1NC(=O)Cn1nnc(C(=O)NCc2cccs2)c1N` gave TDP1 cell noCPT 3.26µM*, IL-1B inflam inh 27.6, DT40 TDP1 CPT 3.66µM*, ELG1 repair inh 20.9%, HT1080-NT tox 5.8µM* and HT1080 IDH1KD tx 4.11µM*.
`CC1C(=O)OC2CC34C5CC(C(C)(C)C)C36C(OC(=O)C6O)OC4(C(=O)O5)C21O` (stereo unspecified) gave TDP1 cell noCPT -3.6% and DT40 TDP1 CPT 7.7%.
COc1ccc(Br)cc1C(=O)Nc1cccc(NC(=O)c2ccco2)c1 was read as TDP1 cell noCPT 18.4µM*, IL-1B inflam inh -21.5, DT40 TDP1 CPT inconclusive, ELG1 repair inh 20.6µM*, HT1080-NT tox -18.3% and HT1080 IDH1KD tx -9.8%.
CCCCOc1ccc(CSCCN=C(N)N)cc1 was read as TDP1 cell noCPT 4.61µM*, IL-1B inflam inh -80.6*, DT40 TDP1 CPT inconclusive, ELG1 repair inh inconclusive, HT1080-NT tox inconclusive and HT1080 IDH1KD tx 25.9µM*.
For CCOC(=O)c1ccc(N2CCOCC2)c(NC(=O)c2nccnc2C(=O)O)c1 the results were TDP1 cell noCPT 15.5%, IL-1B inflam inh 3.5, DT40 TDP1 CPT -0.9%, ELG1 repair inh 2.6%, HT1080-NT tox 5.5% and HT1080 IDH1KD tx 5.3%.
